From ChEMBL document CHEMBL3988442, “University of Dundee, Small-Polar-MMV Screening Library” (2021) come the findings set out here.

Out of some 48,000 compounds screened, about 13,000 (27%) showed an effect of 50% or more. The list shows a part of the results.

This assay has as its system Wolbachia pipientis. Nature of the assay: Anti-Wolbachia Cell-Based Screen. Also noted: scale not given: in the data most compounds retested in dose-response had high values. It is filed as functional. As to conditions: 5 µM.
With `Cc1nn(CC(=O)Nc2cccc(F)c2)c(N)c1C#N`, the “Percent Effect” value is -11.77%.

Consider `CCNC(=O)NC(=O)CNc1cc(C#N)ccc1OCC`, for which the “Percent Effect” value is on record as 107.7%.

As for `CNc1cc(C2CCCN2Cc2ccccc2C(=O)O)ccn1` (stereo not given), the “Percent Effect” value was determined as -9.621%.

Turning to `CCOC1CCCN(C(=O)c2[nH]nc(C(C)C)c2Br)C1` (stereo not given), the “Percent Effect” value is -3.012%.

For `CCc1ccc(S(=O)(=O)Nc2cc(C(=O)O)c(F)cc2F)s1`, the “Percent Effect” value is -4.689%.

On to `c1cc(CCNc2ncc(-c3cnccn3)c(C3CC3)n2)ccn1`, for which the “Percent Effect” value is 137.3%.

Consider `CC(=O)NCCCOc1c(C)cccc1Cl`, for which the “Percent Effect” value came out at -7.084%.

Take `Cc1nc(CNCC2CCCN2c2cccnn2)cs1` (stereo not given): the “Percent Effect” value was -2.276%.

For `COc1ccc(CN2CCOC[C@H]2c2nc(-c3ccncc3)c[nH]2)cc1`, the “Percent Effect” value was found to be -8.206%.

As to `CC1CCCCN1c1nc2c(c(=O)[nH]1)CCN(Cc1ccccn1)C2` (stereo not given), the “Percent Effect” value is 67.76%.

In the case of `O=C(c1ccoc1)N1CCOCC2(CCN(Cc3cccs3)C2)C1` (stereo not given), the “Percent Effect” value was 98.93%.

For the compound `CCn1nc(C(C)C)cc1C(=O)NCc1nc2ccc(OC)cc2[nH]1`, the “Percent Effect” value is 5.154%.

For the compound `Cc1nn(C)c(C)c1CCn1cncc1-c1ccc2c(c1)CC(C)N2C.Cl` (stereo not given), the “Percent Effect” value stood at 101.8%.

On to `CC(C)[C@@H]1CN(c2ncc(F)cn2)C[C@H]1NC(=O)N(C)C`, for which the “Percent Effect” value is listed as 70.99%.

Turning to `Cc1n[nH]c(C)c1-c1cc(-c2ccc[nH]2)nc(N)c1C#N`, the “Percent Effect” value is recorded as 119.5%.

Turning to `Cc1nc(N2CCCC2)nc2c1CCN(C(=O)c1ccoc1C)CC2`, the “Percent Effect” value is 99.57%.

`Cn1ccnc1CN1CCCC(Cc2ccnc3ccncc23)CC1.O=CO` (stereo not given): the “Percent Effect” value is 122.1%.

For `CC(C(=O)N(C)Cc1ccco1)n1cncn1` (stereo not given), the “Percent Effect” value is recorded as 14.16%.

As to `COCC(=O)N1CC[C@H]2C[C@H](c3nnc(C4CC4)o3)O[C@@H]2C1`, the “Percent Effect” value is 59.46%.

As for `CN1[C@@H](CCC(=O)NCc2ccc(F)cc2)CNC(=O)[C@H]2NCC[C@H]21`, the “Percent Effect” value is 3.15%.

On to `COc1cc(CNc2nncs2)cc(OC)c1OC`, for which the “Percent Effect” value is given as -2.056%.

In the case of `Cc1ncc(CN(C)C(=O)c2ccc3c(c2O)OC(C)(C)C3)s1`, the “Percent Effect” value came out at -9.378%.

For `Cc1ccc(C(=O)NS(C)(=O)=O)cc1S(C)(=O)=O`, the “Percent Effect” value is on record as -7.611%.

Consider `CCn1c(C)nnc1SCCNC(=O)CC1CCc2ccccc21` (stereo not given), for which the “Percent Effect” value is given as -3.198%.

Take `Cn1cnc2c1C(COCC1CC1)CN(Cc1ccc3c(c1)OCO3)C2.O=C(O)C(F)(F)F.O=C(O)C(F)(F)F` (stereo not given): the “Percent Effect” value is given as 34.98%.

Consider `O=C(CCn1cnnn1)N1CCCC(CO)(CCc2ccccc2)C1` (stereo not given), for which the “Percent Effect” value was -14.03%.

Regarding `CN1CCC(Cc2cccc(-c3cc(F)ccc3C(=O)O)n2)CC1`, the “Percent Effect” value is on record as 135.9%.

`COCCCN1CC2(CCN(C(=O)c3ncc(F)cc3F)CC2)CC1=O`: the “Percent Effect” value is 74.04%.

Take `Cn1c2ccc(F)cc2c2ncn(CCCN(CCO)CCO)c(=O)c21`: the “Percent Effect” value worked out at 122.3%.

As to `Cc1nn(C)c2c(NCCCn3cccn3)ncnc12`, the “Percent Effect” value came out at 1.711%.

Take `COc1cccc(NC(=O)N2CC[C@@H]3CN(C)S(=O)(=O)[C@@H]3CC2)c1`: the “Percent Effect” value is 108.6%.

In the case of `CC[C@@]1(O)CCN(C(=O)c2ccc(-c3ccco3)cc2)C[C@H]1O`, the “Percent Effect” value was -5.125%.

For `Cc1nccn1CCC(=O)N1CCCN(CCCc2ccccc2)CC1`, the “Percent Effect” value was 9.498%.

In the case of `Cc1ccnc(NC(=O)c2cccc(OCc3nnnn3C)c2)c1`, the “Percent Effect” value was determined as 92.28%.

Consider `CC(=O)Nc1cccc(C(=O)N2CCc3c(nc(N(C)C)[nH]c3=O)C2)c1`, for which the “Percent Effect” value is -4.662%.

On to `Cc1cc(Br)c(O)c(-c2nc(N3CCCCC3)sc2C)c1`, for which the “Percent Effect” value is 122.7%.

In the case of `O=C1CCCN1CC1CN(C(=O)C2CCOCC2)Cc2nccn2C1` (stereo not given), the “Percent Effect” value was -10.76%.

With `Cc1ncc2c(n1)CCCC2NC(=O)c1ccncc1` (stereo not given), the “Percent Effect” value is 4.921%.

For the compound `O=C(O)C(F)(F)F.O=C(c1ccco1)N1CCc2ncnc(Oc3cccnc3)c2CC1`, the “Percent Effect” value is recorded as 1.407%.

In the case of `CC(NC(=O)NCC(C)(C)O)c1ccc(-c2cncnc2)cc1` (stereo not given), the “Percent Effect” value is -6.963%.

As to `CNC(=O)[C@@H]1CCO[C@@H]2CCN(C3CCOCC3)C[C@@H]21.O=C(O)C(F)(F)F`, the “Percent Effect” value was determined as -5.14%.

As for `Cc1cc(C2CCCN2C(=O)NCc2ccccn2)on1` (stereo not given), the “Percent Effect” value is listed as -32.12%.

For the compound `COc1cccc2c1OCC(CNC(=O)Cc1cnccn1)C2` (stereo not given), the “Percent Effect” value is reported as -6.368%.

Regarding `CCC(=O)Nc1cc(Cl)ccc1C(=O)N(C)Cc1noc(CC)n1`, the “Percent Effect” value was -2.438%.

For `O=C(Nc1ccc(F)cc1)NC1(CCO)CCOCC1`, the “Percent Effect” value is -10.62%.

For `OC1CN(Cc2cccc(N3CCOCC3)c2)Cc2ccccc21` (stereo not given), the “Percent Effect” value was -36.91%.

`CC(=O)c1cnc(NCCCN2CCOCC2)nc1C`: the “Percent Effect” value is 89.28%.

Turning to `Cc1nc(C2CCCNC2)cc(N(C)CCc2cn[nH]c2)n1` (stereo not given), the “Percent Effect” value is listed as 4.214%.

In the case of `CCN(C)c1ccc(CNS(=O)(=O)CC2CCCO2)cc1F` (stereo not given), the “Percent Effect” value was -7.103%.

Regarding `CNC(=O)CN1CCOC(c2ccccc2C(F)(F)F)C1` (stereo not given), the “Percent Effect” value was -19.7%.

With `CCOc1ccc(NC(=O)Nc2cnc(N3CCOCC3)nc2)cc1`, the “Percent Effect” value came to 2.27%.

On to `Cc1ccc(C(=O)NS(C)(=O)=O)cc1-n1cccc1`, for which the “Percent Effect” value was determined as 119%.

As to `Cc1cccnc1C(NC(=O)CNC(=O)c1ccoc1C)C(C)C` (stereo not given), the “Percent Effect” value came out at -9.405%.

Take `CC(=O)N1CCN(Cc2ccc(OCc3nccn3C)cc2)CC1`: the “Percent Effect” value worked out at 94.07%.

Regarding `Cc1noc(C)c1CNCC1CCN(CC(O)c2ccccc2)CC1` (stereo not given), the “Percent Effect” value is recorded as 0.6409%.

Regarding `Cc1ccc(C(=O)N2CCc3ncccc3C2)cc1N1CCNC1=O`, the “Percent Effect” value was 0.3953%.

For `COc1cc(CNc2nc(C(F)(F)F)no2)cc(OC)c1OC`, the “Percent Effect” value stood at 5.574%.

With `O=S(=O)(NCCn1cc(C2CCOC2)nn1)c1ccc(Cl)cc1` (stereo not given), the “Percent Effect” value is 2.449%.

For `O=C(NCc1ccccc1CN1CCCC1=O)Nc1nncs1`, the “Percent Effect” value is given as -15.38%.

As to `O=C(CN1C(=O)c2ccccc2C1=O)N1CCOC2(CCOCC2)C1`, the “Percent Effect” value was -3.799%.

Regarding `Cc1nccn1CCCC(=O)Nc1nc(C(C)C)nn1C`, the “Percent Effect” value is on record as -14.12%.

Consider `CCC(CNC(=O)COC)Oc1cccc(F)c1` (stereo not given), for which the “Percent Effect” value is given as -17.35%.

For `COc1cccc(C(=O)N2C[C@@H](C(=O)O)[C@H](c3ccccc3C)C2)c1`, the “Percent Effect” value was determined as -3.21%.

For `Cc1nnsc1CN(C)C(=O)c1ccc(CSc2nnc[nH]2)o1`, the “Percent Effect” value is 17.62%.

`Cc1nn(CN(CC2CCOC2)C2CC2)c(=O)c2ccccc12` (stereo not given): the “Percent Effect” value came out at -4.031%.
